According to PubChem BioAssay (EPA / NIEHS):
Records with an inconclusive call do not appear. Activity calls are given as the source filed them. How the source made its calls: active means hit-call score of the fitted dose curve at least 0.9, where 1 is the maximum; inconclusive means response in the unintended direction; inactive means score below 0.9.

Assay: TOX21_TRB_BLA_Agonist_Followup_viability: Viability Assessment in the Tox21 Thyroid Hormone Receptor beta Agonism Beta-lactamase (BLA) Follow-Up Assay (AID 2283956)
Description: The GeneBLAzer TRb-UAS-bla HEK293T assay kit for human TRb (ThermoFisherScientific Catalog No. K1684) was used as a secondary assay for specificity (TRb-bla). This assay contained the ligand-binding domain (LBD) of the human TRb fused to the DNA-binding domain of GAL4 stably integrated in the GeneBLAzer UAS-bla HEK293Tcell line. The reporter gene, b-lactamase, is under the transcriptional control of a UAS that binds the GAL4 DNA-binding domain. A cell viability assay was run in parallel for these cells as well using the CellTiter-Glo viability assay kit.TOX21_TRB_BLA_Agonist_Followup_viability is a component of the TOX21_TRB_BLA_Agonist_Followup assay. This component measures cell viability using the CellTiter-Glo Luciferase-coupled ATP quantitation.The assay component endpoint TOX21_TRB_BLA_Agonist_Followup_viability was analyzed with bidirectional fitting relation to DMSO as the negative control and baseline of activity. Using a type of viability reporter, loss-of-signal activity can be used to understand changes in viability. To generalize the intended target to other relatable targets, this assay endpoint is annotated to cell cycle, where the subfamily is cytotoxicity.
Cell Media Required: Growth (90% DMEM/F-12, 10% Fetal Bovine Calf Serum, 100U/ml Penicillin, 100 ug/ml Streptomycin), Assay (10ng/mL sodium selenite, 10 ug/mL humanapo-transferrin, 10 uM ethanolamine, 10 ug/mL insulin, 500 ug/mL bovine serum albumin (BSA))Assay Protocol: TRb-bla cells were dispensed at 3,000 cells/well in 5 uL of the assay medium containing phenol red-free DMEM with 2% charcoal-stripped FBS in 1,536-well black-wall/clear-bottom plates using an FRD. After 5-h incubation at 37C/5% CO2 for cell attachment to the well bottom, 23nL of follow-up compounds dissolved in DMSO, 11 concentrations in triplicate, and the positive control (T3; agonist format) were transferred to the assay plates using a Pintool station. The assay plates were incubated at 37C/5% CO2 for 18h. One microliter LiveBLAzer FRET-B/G CCF4-AM substrate was added to each well using an FRD. After 2-h incubation at room temperature, the fluorescence intensity was measured using an Envision plate reader. Data were expressed as the ratio of 460:530nm. The cytotoxicity of the compounds was measured in the same plates by adding 4 uL of CellTiter-Glo reagent to each well and incubating the plates at room temperature for 30 min. The luminescence intensity was measured using a ViewLux plate reader.For the luciferase reporter gene assay, 5 uL/well (agonist format) and 4 uL/well (antagonist format) ONE-Glo reagent (Promega Corporation) was added using an FRD and after 30-min incubation at room temperature, the luminescence intensity was measured using a ViewLux plate reader. Data were expressed as relative fluorescence units (cell viability assay) and relative luminescence units (luciferase reporter assay).
With `CSCC[C@H](NC(=O)[C@H](Cc1ccc(OS(=O)(=O)O)cc1)NC(=O)[C@@H](N)CC(=O)O)C(=O)NCC(=O)N[C@@H](Cc1c[nH]c2ccccc12)C(=O)N[C@@H](CCSC)C(=O)N[C@@H](CC(=O)O)C(=O)N[C@@H](Cc1ccccc1)C(N)=O` the outcome was “inactive”.
With `CC(C)(C)c1cc(C(C)(C)C)c(O)c(C(C)(C)C)c1` the outcome was “inactive”.
With `CC(C)(C)CC(C)(C)c1ccc(O)c(Cc2ccc(Cl)cc2Cl)c1` the outcome was “inactive”.
With `C=C(c1ccc(C(=O)O)cc1)c1cc2c(cc1C)C(C)(C)CCC2(C)C` the outcome was “inactive”.
In the case of `CCCCCCC(C)O` (stereo not given), the outcome is reported as “inactive”.
In the case of `CC(C)CC(=O)O`, the outcome is reported as “inactive”.
For `CCCCCCCCCCC`, the outcome was “inactive”.
In the case of `O=Cc1ccccc1S(=O)(=O)O`, the outcome is reported as “inactive”.
With `C=C(NC(=O)C(=C)NC(=O)c1csc(C2=NC3c4csc(n4)C4NC(=O)c5csc(n5)C(C(C)(O)C(C)O)NC(=O)C5CSC(=N5)/C(=C/C)NC(=O)C(C(C)O)NC(=O)c5csc(n5)C3(CC2)NC(=O)C(C)NC(=O)C(=C)NC(=O)C(C)NC(=O)C(C(C)CC)NC2C=Cc3c(C(C)O)cc(nc3C2O)C(=O)OC4C)n1)C(N)=O` (stereo not given) the outcome was “inactive”.
With `C[Si](C)O[Si](C)(C)O[Si](C)(C)O[Si](C)C` the outcome was “inactive”.
With `CC(C)=CCC/C(C)=C\CO` the outcome was “inactive”.
For `CCCCCCC(O)CO` (stereo not given), the outcome was “inactive”.
With `O=c1[nH]cnc2c1ncn2[C@H]1CC[C@@H](CO)O1` the outcome was “inactive”.
In the case of `CC1=C(/C=C/C(C)=C/C=C/C(C)=C/C(=O)O)C(C)(C)CCC1`, the outcome is reported as “inactive”.
With `C[C@]12CC[C@H]3C(=CCc4cc(O)ccc43)[C@@H]1CCC2=O` the outcome was “inactive”.
In the case of `COc1ccc(OC)c([C@@H](O)[C@H](C)N)c1`, the outcome is reported as “inactive”.
In the case of `CCC(C)c1cc(C(C)(C)C)c(O)c(C(C)(C)C)c1` (stereo not given), the outcome is reported as “inactive”.
In the case of `Cc1cc(C)nc(NS(=O)(=O)c2ccc(N)cc2)n1`, the outcome is reported as “inactive”.
For `Oc1ccccc1`, the outcome was “inactive”.
In the case of `CCCN(CCC)C(=O)SCC`, the outcome is reported as “inactive”.
For `CNC(=O)ON=C(CSC)C(C)(C)C`, the outcome was “inactive”.
For `CC(CCO)CCCC(C)(C)O` (stereo not given), the outcome was “inactive”.
With `OCCCCC(O)CO` (stereo not given) the outcome was “inactive”.
In the case of `CC1=C(/C=C/C(C)=C/C=C/C(C)=C\C(=O)O)C(C)(C)CCC1`, the outcome is reported as “inactive”.
For `O=C(O)Cc1cc(I)c(Oc2ccc(O)c(I)c2)c(I)c1`, the outcome was “inactive”.
With `O=C(c1ccccc1)c1ccc(O)cc1O` the outcome was “inactive”.
For `NC(CO)(CO)CO`, the outcome was “inactive”.
For `COC(=O)c1ccc(I)cc1S(=O)(=O)NC(=O)Nc1nc(C)nc(OC)n1`, the outcome was “inactive”.
In the case of `Nc1ncn([C@H]2C[C@H](O)[C@@H](CO)O2)c(=O)n1`, the outcome is reported as “inactive”.
In the case of `NCC(=O)CCC(=O)O`, the outcome is reported as “inactive”.
In the case of `Cc1cc(-n2c(=O)[nH]c(=O)n(C)c2=O)ccc1Oc1ccc(S(=O)(=O)C(F)(F)F)cc1`, the outcome is reported as “inactive”.
In the case of `CC1=C(/C=C/C(C)=C\C=C\C(C)=C\C(=O)O)C(C)(C)CCC1`, the outcome is reported as “inactive”.
In the case of `Nc1ccc(S(=O)(=O)Nc2nccs2)cc1`, the outcome is reported as “inactive”.
For `COc1cc(C)c(/C=C/C(C)=C/C=C/C(C)=C/C(=O)O)c(C)c1C`, the outcome was “inactive”.
With `Nc1ccc(S(N)(=O)=O)cc1` the outcome was “inactive”.
For `O=C(O)CCCCCCNC1c2ccccc2CCc2ccccc21`, the outcome was “inactive”.
For `O=C(O)Cc1cc(I)c(Oc2cc(I)c(O)c(I)c2)c(I)c1`, the outcome was “inactive”.
For `CC(=O)Nc1ccc(C(=O)CCl)cc1`, the outcome was “inactive”.
For `N[C@@H](Cc1cc(I)c(Oc2cc(I)c(O)c(I)c2)c(I)c1)C(=O)O`, the outcome was “inactive”.
For `N[C@@H](Cc1ccc(Oc2cc(I)c(O)c(I)c2)c(I)c1)C(=O)O`, the outcome was “inactive”.
